Bioassay records deposited in PubChem by Center for Chemical Genomics, University of Michigan.
Shown is part of a subset that was picked to be rich in hits.
Dicer inh = inhibitors of Dicer pre-microRNA processing, primary screen, biochemical, cat-ELCCA, chemiluminescence; Endoribonuclease Dicer (Homo sapiens), Q9UPY3; cat-ELCCA pre-miR-21 Dicer processing; active compounds read high; z-score at 25 µM; actives 6% (n = 47,000); AID 1347074, 2019; in the data active = z-score above about 3, passing the limit was not always enough;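 note: plate controls were vehicle for no effect and no enzyme for full effect; higher signal means more uncleaved substrate so more Dicer inhibition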
* marks the source's active call; other numbers are inactive results.

SMILES	Dicer inh
Cn1c(N)c(C(C[N+](=O)[O-])c2ccc(Cl)cc2Cl)c(=O)n(C)c1=O (stereo not given)	3.4*
COC(=O)c1ccsc1NC(=O)c1ccc(C)cc1	0.36
CCOC(=O)c1cnc(Sc2ccc(F)c(Cl)c2)nc1C(F)(F)F	-3.9
Cc1ccc(CNc2nc3ccccc3n2CCN2CCOCC2)cc1	1.6
COCCNS(=O)(=O)c1ccc(C(=O)OC)n1C	0.34
CS(=O)(=NS(=O)(=O)c1ccc(Cl)cc1)c1ccccc1 (stereo not given)	-1.3
COc1ccc(NC(=O)OC(C)(C)C)cc1	-0.18
COCCCNC(=S)NNC(=O)CC#N	-0.57
Cc1ccc(S(=O)(=O)Nc2cc(Cl)c(O)c3ncccc23)cc1	8.6*
CCCCCCn1c(C2CC(=O)N(c3ccccc3)C2)nc2ccccc21 (stereo not given)	2.2
Nc1ccc2oc(-c3ccc(F)cc3)nc2c1	3.7*
CCOC(=O)c1cnc2c(c(C)nn2C)c1N1CCC(n2cccc2)CC1	-0.53
CC(=O)Nc1ccc(NC(=O)c2nccnc2C(=O)O)cn1	-0.06
Cc1ccc(-c2nc3ncccc3o2)cc1N	-0.93
N/C(=N\NC(=O)c1cccs1)c1ccc(C(F)(F)F)cn1	-1.4
Nc1c(C(=O)c2ccc([N+](=O)[O-])cc2)sc2nc(-c3cccs3)cc(C(F)(F)F)c12	1.5
O=C(c1ccc(Cl)cc1)c1c(Cl)cc(CO)cc1Cl	0.15
O=S(=O)(CS(=O)(=O)Oc1ccc(Cl)cc1Cl)Oc1ccc(Cl)cc1Cl	2.3
O=S(=O)(Nc1ccc(N2CCCCC2)cc1)c1cc(S(=O)(=O)c2ccccc2)cs1	5.3*
Cc1cc(C)c2c(=O)c(/C=C3/SC(=S)N(c4ccc(F)cc4)C3=O)coc2c1	5.5*
CCOc1ccc(/C(O)=C2/C(=O)C(=O)N(CCN(C)C)C23C(=O)N(CC)c2ccccc23)cc1 (stereo not given)	-0.84
CC(C)CCNc1nc2c(c(=O)[nH]c(=O)n2C)n1CCO	1.4
Cc1c(-c2ccc(-c3ccccc3F)cc2)nc2ccc(F)cc2c1C(=O)O	0.46
CCOC(=O)C(NC(=O)CC)(Nc1ccc(F)c(F)c1F)C(F)(F)F (stereo not given)	1.2
O=C1C2ON(c3ccccc3)C(c3ccco3)C2C(=O)N1c1ccccc1 (stereo not given)	3.5*
SMILES	Dicer inh
CCOC(=O)C1=C(C)NC(C)=C(C(=O)OC)C1c1cccc([N+](=O)[O-])c1 (stereo not given)	0.15
CCOc1ccc2c(c1)C(=O)c1cc(OCC)ccc1-2	6.4
Cc1cc(C)n(NC(=S)NC2CCCCCC2)c(=O)c1C#N	-1.6
N#Cc1cccnc1N1CCN(C(=O)Nc2ccccc2)CC1	2.8
CCOC(=O)c1c(NC(=O)c2ccc(F)cc2)c2cc([N+](=O)[O-])ccc2n1C	-1.2
CC(C)Oc1c(N2CCOCC2)c(=O)c1=O	5.3*
CC(=N)c1c(O)c2ccccc2n(C)c1=O	0.9
COC(=O)c1sccc1Oc1ccc(C(F)(F)F)cc1NC(=O)NS(=O)(=O)c1ccc(C)cc1	-0.3
CC(C)(C)NC(=S)Nc1cc(C(F)(F)F)ccc1Cl	1.5
COc1ccc(-c2nc3n(n2)C(c2ccc(F)cc2)C2=C(CC(C)(C)CC2=O)N3)cc1 (stereo not given)	0.1
CCOC(=O)Cn1cnc2sc(C)c(C)c2c1=O	4.9
CC(C)S(=O)(=O)c1csc(NC(=O)Nc2ccccc2Cl)c1	1.7
O=C(NC(=O)N1CCN(c2ccc(C(F)(F)F)cc2[N+](=O)[O-])CC1)c1ccccc1Cl	-1.3
Cc1n[nH]c(C)c1Sc1nnnn1-c1ccccc1	-1.7
COC(=O)c1sc(SC)c2c1CC(C)(C)C/C2=N\OC(=O)c1ccc(Cl)cc1	3.3*
CCC12CN3CC(CC)(CN(C1)C3c1ccccc1O)C2=O (stereo not given)	-0.51
CC1(C)CC(=O)C(C(C2=C(O)CC(C)(C)CC2=O)c2ccc([N+](=O)[O-])s2)C(=O)C1 (stereo not given)	-0.64
CCOC(=O)NC(=S)Nc1cc(C(C)(C)C)ccc1NC(C)=O	2.6
COc1ccc(N2CCCCC2)c([N+](=O)[O-])c1	-1.2
Cc1ccc(CSC2=NCCCN2C2CCCCC2)cc1	-0.21
CCc1ccccc1Nc1n[nH]c(=S)s1	-2.4
COc1ccc2[nH]c(C)c(CN(C)C3CCCCC3)c(=O)c2c1	0.5
N#CC1=C(N)Oc2n[nH]c(-c3ccccc3)c2C1c1ccc(Cl)cc1 (stereo not given)	-5.1
CCn1c(SCC(=O)c2c(C)[nH]c3ccccc23)nnc1-c1ccco1	2.6
Cc1ccc(C)c(Nc2n[nH]c(=S)s2)c1	4.6*
SMILES	Dicer inh
Cc1cccn2cc(-c3cccc(NS(=O)(=O)c4ccc(Br)cc4)c3)nc12	4.1*
Cc1cccc(Cl)c1NC(=S)NN	1.1
CC(C)(C)c1cc(C(C)(C)C)n(-c2ccc(C(=O)O)cc2)n1	-0.66
CCOc1ccc(C2Nc3ccccc3NC3=C2C(=O)CC(c2ccccc2)C3)cc1 (stereo not given)	3.6*
Cc1cccc(C)c1NC(=O)NCc1ccccc1	2
COc1ccc2cc(CCC(C)=O)ccc2c1	7
CCCOc1ccc2nc(NC(=O)OC)sc2c1	1.3
C=CCn1c(-c2cccs2)nc2ccccc21	125
CCCCCOC(=O)C1=C(C)NC2=C(C(=O)CC(C)(C)C2)C1c1ccc(OC(C)=O)cc1 (stereo not given)	1.8
Cc1nc(C)c(-c2csc(Nc3ccccc3)n2)s1	5.1*
CC(C)Cn1c(NC2CCCCC2)nc2c1c(=O)[nH]c(=O)n2C	0.18
Nc1cccc(-n2c(=O)n(Cc3ccccc3)c(=O)c3[nH]cnc32)c1	2.2
Cc1cc(Br)cnc1N=CN(C)C	3*
COC(=O)c1cnc(Sc2ccccc2NC(=O)c2ccc(Cl)cc2)c([N+](=O)[O-])c1	-1.6
CCc1nc2c(=O)n(C)c3c(c(=O)n(-c4ccccc4)c(=O)n3-c3ccccc3)c2o1	-0.13
CCOc1ccccc1/C=C1N=C(/C=C/c2ccccc2)OC/1=O	2
Cc1ccc(C(c2ccc(C)o2)c2ccccc2O)o1	5.3*
CN1CCOc2ccc(S(=O)(=O)NC3CCCCNC3=O)cc21 (stereo not given)	0.49
Cc1cn(C(=O)Nc2ccc(Cl)cc2)nc1-c1cccs1	0.83
O=C(Nc1ccccc1F)c1cc2n(n1)C(C(F)(F)F)CC(c1ccco1)N2 (stereo not given)	-0.64
O=C(ON/C=N/c1ncc(-c2ccc(Br)s2)s1)c1ccc([N+](=O)[O-])cc1	0.29
